RORg inh: blocks mouse ROR gamma transcriptional activity; Drosophila S2 Gal4-RORgamma UAS-luciferase reporter, 20 h; 310,000 compounds, 5.4% hits; P51450; Potency, µM (doses to about 53.6 µM), without a hit: at the highest dose activity change, negative = inhibition, usual class: inhibitors; AID 2551; also: potency is read from the fitted curve at half-maximal effect; nearly all actives have a fitted effect of over 60% in size
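Read-out: Photinus luciferase luminescence; inhibitors lower reporter signal. Insect Schneider cells with Gal4-ROR gamma fusion under metallothionein promoter, UAS reporter; 700 uM final copper sulfate induction, 20 hr, ambient temperature.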
GALK inhibitor: galactokinase (human) inhibition; P51570; Purified GALK, Kinase-Glo residual ATP luminescence; Potency, µM (highest dose often 57.5 µM), without a hit: at the top dose activity change, negative = inhibition, usual class: inhibitors; 270,000 compounds, 0.007% hits; also: potency is read from the fitted curve at half-maximal effect
Target sequence (P51570 whole entry, looked up): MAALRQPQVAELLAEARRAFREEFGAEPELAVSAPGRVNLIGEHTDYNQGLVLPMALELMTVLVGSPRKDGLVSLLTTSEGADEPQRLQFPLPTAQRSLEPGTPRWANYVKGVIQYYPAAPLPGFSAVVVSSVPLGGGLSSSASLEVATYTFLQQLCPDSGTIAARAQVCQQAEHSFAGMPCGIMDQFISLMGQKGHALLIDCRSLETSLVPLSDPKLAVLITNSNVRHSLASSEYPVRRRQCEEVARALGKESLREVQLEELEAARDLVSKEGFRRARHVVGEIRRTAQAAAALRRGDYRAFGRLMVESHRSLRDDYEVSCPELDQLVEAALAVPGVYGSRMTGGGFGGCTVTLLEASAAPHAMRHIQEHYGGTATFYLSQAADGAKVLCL
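5 nM enzyme, 35 uM ATP, 100 uM galactose, 20 mM HEPES pH8.0, 5 mM MgCl2; 1 h RT; residual ATP by Kinase-Glo Plus luminescence, qHTS format.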
FBPA coupling cs: inhibits coupling enzyme system, counter-screen for aldolase hits; activity change, negative = inhibition, % at 58.2 µM, hits read low; coupling enzyme system counterscreen, AmpLite Red fluorescence; 290,000 compounds, 0.67% hits; in the data active = activity change below about -30%
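Final compound at 57.5 uM, incubated 10 min at RT with coupling enzyme reagent (glyceraldehyde-3-phosphate), then 20 min with substrate and AmpLite Red detection. Fluorescence read at 525/598 nm; tests interference with the coupling assay, not aldolase inhibition.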
TrxR1 substrate: substrates of rat thioredoxin reductase 1 | purified TrxR1 substrate turnover, NADPH consumption readout | Potency, µM (titrated, usually from 114 µM), for the others: at the top dose activity change, negative = substrate turnover | 390,000 compounds, 0.01% hits | AID 588456; also: potency is read from the fitted curve at half-maximal effect; nearly all actives have a fitted effect of over 50% in size
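Rat TrxR1, dispensed at 90 nM, was prereduced with 400 uM NADPH (final) for 5 min at ~22 deg C, then incubated with compound 15 min before 400 uM selenite. A first-read NADPH fluorescence drop versus no-compound background flagged substrates.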
VP16 counter: counter-screen for ROR gamma inhibitors: Gal4-VP16 reporter | Potency, µM (series often up to 53.6 µM), for inactives: top-dose activity, negative = inhibition, usual class: inhibitors | AID 2546 | Drosophila S2 Gal4-VP16 UAS-luciferase, luminescence, 20 h | 310,000 compounds, 3.5% hits;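 also: Gal4-VP16 expression switched on by copper sulfate through the metallothionein promoter; potency is read from the fitted curve at half-maximal effect; nearly all actives have a fitted effect of over 50% in size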
TrxR1 inh: inhibitors of rat thioredoxin reductase 1. O89049. recombinant rTrxR1, NADPH fluorescence consumption, selenite substrate. Potency, µM (series often up to 114 µM), without a hit: at the top dose activity change, negative = inhibition, usual class: inhibitors. 390,000 compounds, 1% hits; also: potency is read from the fitted curve at half-maximal effect; nearly all actives have a fitted effect of over 65% in size
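Rat TrxR1 (90 nM in the dispensed reagent) was pre-reduced with 400 uM NADPH for 5 min at room temperature, then incubated with compound for 15 min. After 400 uM selenite was added, NADPH fluorescence (Ex 340/Em 450 nm) was followed for 8 min.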
Numbers without * were called inactive; ? = inconclusive; . = no result given; [ ] = dose if it differs, or a comment. Shown are actives, neighbours in structure and some others; about 5.9% of the full set was active somewhere. Unless noted, calls follow the shape of the dose curve; as a rule, active = well fitted curve in the direction sought with a large enough effect; inconclusive = small, poorly fitted or top-dose-only effect, or another doubt; inactive = no such curve, though single readings can be large; an effect the other way counts as inactive or inconclusive. % is scaled to controls: 0 for no effect and ±100 for the full control effect.

SMILES | RORg inh | GALK inhibitor | FBPA coupling cs | TrxR1 substrate | VP16 counter | TrxR1 inh
CC(=O)N=Cc1c(C)c(C#N)c(=O)n(C)c1O | 31% | -2% | -51* | -9%[57.1 µM] | -11% | ?
O=C(N/N=C/c1c(Cl)cccc1Cl)c1cccc(F)c1 | ? | -9% | 3 | -2% | ? | -1%
CC(C)(C)c1ccc(OCCNC(=S)Nc2ccccc2)cc1 | -25% | -2% | -1 | 6%[57.1 µM] | -3% | 12%[57.1 µM]
COc1ccc(NC(=O)CCCS(=O)(=O)c2nc(-c3ccccc3OC)cc(C(F)(F)F)n2)c(OC)c1 | . | . | . | -9% | . | ?
COc1cccc2sc(Nc3nc(-c4cc5ccccc5oc4=O)cs3)nc12 | ? | 0% | 0 | -5% | ? | -10%
Cc1sc2nc[nH]c(=S)c2c1-c1ccccc1 | 0.28µM* | -1% | -7 | 7%[57.1 µM] | 0.63µM* | ?
COc1ccc(C(=O)NC(=S)Nc2nnn(C)n2)cc1 | 5.6µM* | . | -1 | -6%[0.457 µM] | -26% | ?
CCOc1ccc(S(=O)(=O)Nc2ccc(C(=O)N3CCCC3)cc2)cc1 | -19% | -4% | 3 | 3% | -5% | 36%
CCN(CC)S(=O)(=O)c1ccc(C(=O)Nc2nnc(CSC)o2)cc1 | 1.1µM* | 1% | -3 | 4% | 4µM* | 8%
S=c1[nH]nc(C2CCCCC2)n1/N=C/C(Cl)=C\c1ccccc1 | 2µM* | -4% | 0 | -8% | 5.6µM* | -15%
Cc1cccc(NC(=S)NCCC(c2ccccc2)c2ccccc2)c1 | 4µM* | 1% | 1 | 1% | 7.1µM* | 0%
O=C(COc1cccc2cccnc12)NNC(=S)Nc1ccccc1 | 0.89µM* | 1% | -3 | . | -2% | .
Cc1ccc(/C(=N/Nc2nc3ccccc3s2)C2=C(O)c3ccccc3C2=O)cc1 | 4.5µM* | -2% | -9 | 4%[57.1 µM] | ? | -2%[57.1 µM]
O=C(NCCc1ccccc1)c1cccc(N2CCCC2=O)c1 | 11µM* | 4% | . | -4% | 10µM* | 10%
c1ccc(OCCn2c(-c3ccco3)nc3ccccc32)cc1 | 11µM* | -1% | -4 | 13% | 1% | 14µM*
CC(C)C(NC(=O)c1ccccc1)C(=O)OCC(=O)N1CCN(c2ccccc2)CC1 (stereo not drawn) | . | . | . | 4% | . | 11%
Cc1ccc(-n2c(-c3nn(C)cc3Cl)n[nH]c2=S)cc1 | ? | 2% | 1 | -4% | -19% | -13%
CC(C)Oc1cccc(-c2nnc(SCC(=O)Nc3ccc4c(c3)OCCO4)n2N)c1 | -1% | -3% | 0 | -2%[57.1 µM] | -9% | 9%[57.1 µM]
Cc1noc(C)c1C(=O)Nc1nnc(-c2ccccc2)s1 | 11µM* | -4% | -1 | -5% | ? | -2%
O=C(O)COc1ccccc1C(Nc1cccnc1)c1cc(Cl)c2cccnc2c1O (stereo not drawn) | 12% | -1% | -27 | 1%[57.1 µM] | -8% | 0.56µM*
Cc1ccc(NC(=O)NCCOCCn2c(=O)oc3ccccc32)cc1C | . | . | . | -3% | . | 24%
CC(C)C(=O)Nc1nnc(NC(=S)Nc2ccccc2)s1 | 0.56µM* | -2% | -3 | 2%[57.1 µM] | 2.8µM* | 10µM*
CCOC(=O)c1c(NC(=S)NCc2ccccc2)sc2c1CCN(C(=O)OCC)C2 | 2µM* | 1% | -2 | -6% | 4.5µM* | 2%
Cc1cc(C)cc(NC(=O)CCC(=O)Nc2nnc(C(F)(F)F)s2)c1 | 31% | 3% | 9 | 6% | 2% | 31%
COc1cc(-c2nc3ccccc3s2)ccc1O | -7% | -2% | 1 | 121% | -10% | 29%
SMILES | RORg inh | GALK inhibitor | FBPA coupling cs | TrxR1 substrate | VP16 counter | TrxR1 inh
CCOC(=O)c1oc2ccc(S(=O)(=O)n3nc(-c4ccc(Cl)cc4)cc3N)cc2c1C | -9% | 3% | -6 | -9% | -3% | -7%
CC(=O)Nc1ccc(-c2csc(NNC(=O)c3ccccc3)n2)cc1 | 8.9µM* | -1% | 5 | 7% | -4% | -12%
N#CC1=C(S)N(c2ccccc2)C(c2ccco2)NC1=O (stereo not drawn) | 25% | -1% | 3 | 7%[57.1 µM] | -4% | 22%[57.1 µM]
CCOc1ccc(OCCC(=O)OC(C)C(=O)Nc2ccc(Cl)cn2)cc1 (stereo not drawn) | . | . | . | -6% | . | -4%
COC(=O)c1ccccc1NC(=S)NC(=O)COc1ccccc1Cl | 10µM* | -4% | 0 | -2% | ? | -7%
COC(=O)c1cnn(-c2ccccc2)c1/C=N/NC(=S)Nc1ccc(Cl)cc1 | 0.45µM* | 1% | -8 | 1%[57.1 µM] | 2µM* | -5%[57.1 µM]
CC(=O)c1c(C)nc(Nc2nc(C)c3cc(C)ccc3n2)nc1C | 4µM* | -1% | 0 | 9% | ? | -11%
COCCCNC(=O)CCCn1c(=O)c2cccn2c2cccnc21 | . | . | . | 7% | . | 20%
Cc1ccccc1C(=O)NC(=S)NCC1CCCO1 (stereo not drawn) | 14µM* | -1% | 0 | 7% | ? | -3%[57.1 µM]
CC(=O)Nc1ccc(NC(=S)NC(=O)C2CCCC2)cc1 | 15% | -6% | . | 1% | 0% | ?
CCc1nnc(NC(=O)c2cccc(S(=O)(=O)N3CCN(c4ccccc4)CC3)c2)s1 | 13µM* | 3% | 1 | -1% | ? | 7%
CCOc1cc(NC(=S)NCc2ccco2)c(OCC)cc1NC(=O)C1CC1 | 11µM* | 0% | -1 | -4% | ? | -4%
COc1cc2c(cc1OC)C(c1cccc(C)c1)CC(=O)N2 (stereo not drawn) | 17% | -1% | 6 | 8% | -10% | 38%
CCOC(=O)c1nc(S(C)(=O)=O)ncc1N1CCOCC1 | -1% | -3% | 3 | 3% | -4% | 4%
Cn1c(/C(C#N)=C(\O)c2ccc([N+](=O)[O-])s2)nc2ccccc21 | -35% | 0% | -1 | 4% | -2% | 12%
CCN(CC(=O)Nc1c(F)cccc1F)C(=O)CNC(=O)c1cccs1 | . | . | . | 5% | . | 15%
O=C(NC1CC1)c1sc2cc(Cl)ccc2c1Cl | . | . | . | 4% | . | 13%
COCC(=O)Nc1nc2ccccc2s1 | 20% | -4% | -2 | 0% | 7% | -5%
CCN1/C(=C/C=C/c2oc3ccc(-c4ccccc4)cc3[n+]2CC)Oc2ccc(-c3ccccc3)cc21 | 13µM* | 1% | -1 | 8%[57.1 µM] | 0.35µM* | 17%[57.1 µM]
COc1ccc(OC)c(CN2CCN(C(=O)c3cc(S(=O)(=O)N4CCOCC4)ccc3C)CC2)c1 | . | . | . | -9% | . | ?
CCN(CC)C(=S)NC(=O)c1cccnc1 | 2.5µM* | 4% | 0 | -8%[57.1 µM] | 5.6µM* | -15%[57.1 µM]
CC1=NN(c2nc(-c3ccc(Cl)cc3)cs2)C(=O)C1 | 10µM* | 4% | 12 | -14% | ? | 26%[57.1 µM]
COC(=O)c1sc2cccc(F)c2c1S(=O)(=O)N1CCN(c2ccc(C)cc2C)CC1 | . | . | . | -1%[57.1 µM] | . | 16%[57.1 µM]

Source: PubChem (National Center for Advancing Translational Sciences (NCATS))
